In the first test the test system is DYRK1B. The settings on record: concentration: 1 μM, replicates: in singlicate; n = 1.
Consider `CC(=O)Nc1nc2cnc(Nc3cc(NC(=O)c4cccc(C5(C#N)CC5)c4Cl)ccc3C)nc2s1`, for which the “%Inh” value worked out at 67%.

On to `c1ccc(-c2cnc3nccnn23)cc1` [AH20685], for which the “%Inh” value turned out to be 5%.

For `CCn1c(-c2nonc2N)nc2c(C#CC(C)(C)O)nc(OC[C@H](N)c3ccccc3)cc21` [GSK943949], the “%Inh” value is 0%.

For `Cl.Cl.NCC(C(=O)Nc1cc(Br)c(-c2ccnc3[nH]ccc23)s1)c1ccccc1` (centres unmarked) [GSK1269851], the “%Inh” value is 33%.

Regarding `COc1cccc(C2=C(Nc3ccc(Cl)c(C(=O)O)c3)C(=O)NC2=O)c1` [SB-390769], the “%Inh” value was determined as 100%.

For `Cc1cccc(Nc2nc(N[C@H]3CCNC3)ncc2C(N)=O)c1.Cl` [GSK2197149], the “%Inh” value stood at 12%.

The next test relates to DYRK2. To be noted: concentration: 1 μM, replicates: in singlicate; n = 1.
As for `Cc1ccc(C(=O)Nc2ccc(Nc3ccnc4cc(-c5nccs5)ccc34)cc2O)cc1.Cl` [GW494702], the “%Inh” value was found to be 0%.

In the case of `CC(C)c1nc(-c2cccc(NS(=O)(=O)c3c(F)cccc3F)c2F)c(-c2ccnc(Nc3ccc(N4CCOCC4)nc3)n2)s1` [GSK2008607], the “%Inh” value is 16%.

On to `Cl.c1ccc(-c2ccc3c(Nc4ccc5[nH]ccc5c4)ccnc3c2)nc1` [GW440138], for which the “%Inh” value worked out at 0%.

For `Nc1ncc(-c2cccnc2)c2scc(-c3ccc4c(c3)CCN4C(=O)Cc3ccccc3)c12` [GSK683281], the “%Inh” value was 24%.

As to `COc1cc(Nc2nccc(-c3c(-c4cccc(NC(=O)c5c(F)cccc5F)c4)nn4ccccc34)n2)cc(OC)c1OC` [GSK323521], the “%Inh” value is 0%.

On to `CCc1ccc(-c2ccc3c(c2)-c2c(cnn2C)S(=O)(=O)N3C)cc1`, for which the “%Inh” value amounted to 0%.

Consider `COC(=O)Nc1nc2cc(Oc3ccc(NC(=O)Nc4cc(C(F)(F)F)ccc4F)cn3)ccc2[nH]1.Cl.Cl` [GW681170], for which the “%Inh” value was found to be 0%.

Take `Cc1occc1-c1ncc(OC[C@@H](N)Cc2c[nH]c3ccccc23)cc1-c1ccc2[nH]nc(C)c2c1.O=C(O)C(F)(F)F` [GSK682037]: the “%Inh” value is listed as 26%.

For `O=C(Nc1cccc(Oc2ccc3nc(NC(=O)C4CC4)cn3n2)c1)c1ccccc1C(F)(F)F`, the “%Inh” value was 0%.

Regarding `CSc1cccc2c(-c3ccncn3)c(-c3ccc(F)cc3)nn12` [GW514786], the “%Inh” value came out at 12%.

In the case of `COc1cc(Nc2ncc3c(C)nc(-c4cc5ccccc5[nH]4)n3n2)cc(OC)c1OC` [GW869516], the “%Inh” value came out at 0%.

Regarding `O=C(Nc1cccc(-c2nn3ccccc3c2-c2ccnc(Nc3cccc(C(F)(F)F)c3)n2)c1)c1c(F)cccc1F` [GSK292658], the “%Inh” value was determined as 3%.

On to `CNC(=O)c1ccccc1Nc1nc(Nc2ccc(N3CCOCC3)cc2)ncc1Cl.Cl` [GSK1576028], for which the “%Inh” value came out at 99.1%.

Consider `Cl.c1ccc(-c2ccc3c(Nc4ccc5[nH]ncc5c4)ccnc3c2)nc1` [GW440137], for which the “%Inh” value is reported as 26%.

As for `Cl.Cl.NCC(NC(=O)c1cc(-c2ccccc2)c(-c2ccnc3[nH]ccc23)s1)c1ccccc1` (centres unmarked) [GSK1321561], the “%Inh” value is on record as 25%.

As to `COc1cc2c(cc1OCCN1CCNCC1)ncc1c3ccc(C#N)cc3[nH]c21`, the “%Inh” value is 73%.

For `CCn1c(-c2nonc2N)nc2c(C#CC(C)(C)O)ncc(OCCCCN)c21.O=C(O)C(F)(F)F.O=C(O)C(F)(F)F` [GSK507274], the “%Inh” value worked out at 8%.

In the case of `COc1cc(Nc2nccc(-c3c(-c4cccc(NC(=O)c5c(F)cccc5F)c4)nn4ncccc34)n2)cc(OC)c1OC` [GSK327238], the “%Inh” value was found to be 16%.

In the case of `COc1cc(Nc2nccc(N3CCC(NC(=O)Nc4cccc(C(C)=O)c4)C3)n2)cc(OC)c1OC` (centres unmarked) [GSK1379753], the “%Inh” value is reported as 21%.

As to `CN(C)S(=O)(=O)c1cc(-c2ccc3nccc(-c4cccc(S(N)(=O)=O)c4)c3c2)cnc1N` [GSK1669921], the “%Inh” value was 44%.

As for `COCCOCCOc1cc2ncc3c4ccc(C#N)cc4[nH]c3c2cc1OC`, the “%Inh” value was 70%.

As to `Nc1n[nH]c2cnc(-c3ccccc3)cc12` [SB-642124], the “%Inh” value came out at 88%.

`CN1CCN(CCCNc2nccc(-c3c(-c4ccc(F)cc4)nn4cc(C(F)(F)F)ccc34)n2)CC1` [GW621581]: the “%Inh” value is listed as 4%.

In the case of `Nc1ncnc2c1nc(-c1ccccc1)n2-c1ccccc1` [SKF-97293], the “%Inh” value is given as 25%.

For the compound `Cl.NC(=O)c1cccc(Nc2nccc(Nc3ccc(Oc4c(Cl)cccc4Cl)c(Cl)c3)n2)c1` [GW659009], the “%Inh” value is reported as 6%.

With `Cc1ccc(F)c(C(=O)Nc2cccc(-c3nn4ccccc4c3-c3ccnc(Nc4cccc(F)c4)n3)c2)c1F` [GSK361061], the “%Inh” value was 5%.

The values are drawn from PMC5540273 (PLoS ONE, 2017).
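Note: KINOMEscan kinase panel screen.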
